Structures are written as SMILES.

Here are results for eleven compounds from PubChem BioAssay.

In this assay the target is Alpha-bungarotoxin (Bungarus multicinctus) (UniProt P60615). Description: alpha-bungarotoxin binders on microarray, profiling panel, artefact control for SMM control protein annotation, biochemical, small-molecule microarray, Alexa647 label, 635/667 nm fluorescence (AID 1117). Particulars: alpha-BTX-A647 binding fluorescence, higher = more signal.
Alpha-bungarotoxin (Bungarus multicinctus), sequence (P60615 whole entry, looked up): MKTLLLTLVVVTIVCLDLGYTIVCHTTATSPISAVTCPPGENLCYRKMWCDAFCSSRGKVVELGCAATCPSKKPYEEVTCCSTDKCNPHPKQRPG
Take `C=C1C(=O)C=C2CN(C(=O)c3ccccc3)[C@@](Cc3ccc(OC)cc3)(C(=O)OC)[C@@H]12`: the composite z-score stood at 1.2. `COC(=O)[C@@]1(Cc2ccc(F)cc2)[C@H]2c3cc(C(=O)N(C)C)n(C)c3C[C@H]2CN1C(=O)c1ccccc1`: the composite z-score came out at 0.0278. Take `COCCCNC(=O)[C@@]1(CCS(=O)(=O)c2ccccc2)COC(c2ccc(OCCCO)cc2)=N1`: the composite z-score is 3.34. `CO[C@H]1O[C@H](CO)[C@@H](OC(=O)Nc2ccc3c(c2)OCO3)[C@H](OC(=O)Nc2ccccc2-c2ccccc2)[C@H]1OC(=O)Nc1ccccc1-c1ccccc1` displayed a composite z-score of 0.557. Turning to `NC(=O)N1C(=O)C2C(C1=O)C1C=C(CCCO)C2C(C2CC2)N1Cc1sc2ccccc2c1Cl` (stereo unspecified), the composite z-score was determined as 1.67.

In the case of `C=CC[C@@]1(C(=O)OC)N=C(c2ccc(OCCCO)cc2)O[C@@H]1c1ccccc1N=[N+]=[N-]`, the composite z-score was 1.43.

In turn, `C=CCC(OC(C)=O)[C@@H]1[C@@H](N(Cc2ccc(-c3ccccc3)cc2)C(=O)c2cccc3ccccc23)c2cc(OCCCO)ccc2N1C(=O)Cc1ccc(OC)cc1` (stereo partly specified) yielded a composite z-score of 0.313. For `CCOc1cc(C(O)C2C=CC3C(=O)N(c4ccccc4)C(=O)C3N2Nc2ccccc2F)ccc1O` (stereo unspecified), the composite z-score came out at 0.762. Compound `C=CCC(OC(C)=O)[C@@H]1[C@@H](N(Cc2cc3ccccc3o2)C(=O)c2cccc3ccccc23)c2cc(OCCCO)ccc2N1C(=O)c1ccc2ccccc2n1` (stereo partly specified) came in with a composite z-score of 0.0884. Compound `COc1ccc(C(O)C2C=CC3C(=O)N(C)C(=O)C3N2N(c2ccccc2)c2ccccc2)cc1` (stereo unspecified) returned a composite z-score of 0.844. Regarding `O=C1O[C@@H](c2ccccc2)[C@@H](c2ccccc2)N2[C@@H](c3ccc(OCCO)cc3)[C@]3(C(=O)Nc4ccc(C#CC5(O)CCCCCC5)cc43)[C@@H](C(=O)Nc3nc4ccccc4s3)[C@H]12`, the composite z-score worked out at 1.41.
